Experiment [1] relates to TRPC4 beta (transient receptor potential cation channel C4), mouse. Kind of experiment: TRPC4 cation channel opening, retest – cell-based, Fluo4 calcium, HEK293 TRPC4beta/mu-opioid, duplicates, 10 µM, confirmation (AID 2426;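 active means fluorescence ratio normalized to control raised more than 50% in primary screen plus both repeat runs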;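 on activation: percent rise of integrated ratio over buffer wells lacking compound which define 0%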). Particulars: Fluo4 calcium fluorescence, at 10 µM; stronger effect = higher value.
Experiment [2] has as its system transient receptor potential cation channel C4 beta (TRPC4), mouse. Kind of experiment: TRPC4 cation channel opening, second retest – cell-based, second round, Fluo4, HEK293 TRPC4beta/mu-opioid, 1 µM, confirmation (AID 2461;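 active means primary screen active and over 50% activation in each of two duplicate runs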). Particulars: Fluo4 calcium fluorescence, at 1 µM; stronger effect = higher value.
Experiment [3] has as its system TRPC4 (transient receptor potential cation channel C4 beta), mouse. Description: potentiation of DAMGO EC20 TRPC4 response – cell-based, second round, Fluo-4, HEK293 TRPC4beta/mu-opioid, 1 µM, confirmation (AID 2554;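 active means primary screen hit whose fluorescence ratio, in both repeats, exceeds the weak agonist control mean by 3 SD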). The conditions noted are these: DAMGO EC20, Fluo-4 calcium flux, at 1 µM; stronger effect = higher value. (Calcium flux is commonly read through the fluorescence of an indicator in the cells.)

The test system of experiment [4] is TRPC4 beta (transient receptor potential cation channel C4), mouse. Kind of experiment: potentiation of DAMGO EC20 TRPC4 response – cell-based, Fluo-4, HEK293 TRPC4beta/mu-opioid, confirmation (AID 2555;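 active means primary screen hit whose calcium fluorescence ratio, in both repeats, exceeds the weak agonist control mean by 3 SD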). Particulars: DAMGO EC20, Fluo-4 calcium flux, at 10 µM; stronger effect = higher value.
Experiment [5] concerns the target Short transient receptor potential channel 4 (Mus musculus) (UniProt Q9QUQ5). Description: blockers of DAMGO-evoked TRPC4 calcium flux – cell-based, Fluo4, HEK293 TRPC4beta/mu-opioid, confirmation (AID 2636). The conditions noted are these: at 10 µM; stronger effect = higher value.
Experiment [6] shares this target. Kind of experiment: blockers of DAMGO-evoked TRPC4 calcium flux – cell-based, second round, Fluo4, HEK293 TRPC4beta/mu-opioid, 1 µM, confirmation (AID 2637;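 active means calcium signal ratio cut to more than 3 SD under the fully stimulated control mean yet still positive, in both repeats and the primary screen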;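 on inhibition: percent of integrated ratio relative to wells lacking test compound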). The conditions noted are these: at 1 µM; stronger effect = higher value.
For experiment [7] the target is unchanged. Description: calcium entry via TRPC4 opening agents – cell-based, HEK293 TRPC4/mu-opioid, Fluo-4 calcium, dose response (AID 434937;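 active means primary screen activator hit with a dose response curve and TRPC4 channel activation at any tested dose; inactive means no activation, no dose response, or not a primary hit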).
Experiment [8] has the same target. Description: potentiation of DAMGO-evoked TRPC4 calcium signal – cell-based, HEK293 TRPC4/mu-opioid, Fluo-4 calcium, EC20 DAMGO, dose response (AID 434941;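 active means earlier screen potentiator hit that boosts the TRPC4 ion channel at some dose, with a dose response; inactive means no potentiation, no dose response, or not a prior hit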;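 further: calcium entry triggered by an EC20 dose of DAMGO at the co-expressed mu-opioid receptor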).
For experiment [9] the target is unchanged. Kind of experiment: block of DAMGO-driven TRPC4 calcium entry – cell-based, HEK293 TRPC4/mu-opioid, Fluo-4 calcium, dose response (AID 434942;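 active means primary screen inhibitor hit that blocks the TRPC4 channel at some tested dose, yielding a dose curve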).
The target of experiment [10] is Short transient receptor potential channel 6 (Mus musculus) (UniProt Q61143). Description: TRPC6 blockade by TRPC4 inhibitor hits – cell-based, HEK293, membrane potential dye, duplicate, selectivity assay for TRPC4 inhibitor project, confirmation (AID 434948;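 active means active in primary screen and both duplicates, each dropping signal beyond three positive-control SD with fluorescence still positive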). The conditions noted are these: HEK293 TRPC6, membrane potential dye fluorescence, at 10 µM, stimulated with maximal-effect acetylcholine; stronger effect = higher value.

For experiment [11] the target is unchanged. Kind of experiment: TRPC6 opening by TRPC4 activator hits – cell-based, HEK293, membrane potential dye, duplicate, selectivity assay for TRPC4 activator project, confirmation (AID 434950;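 active means membrane potential signal rise above negative control mean plus 3 SD in both duplicates, also active in the earlier TRPC4 screen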). The conditions noted are these: HEK293 TRPC6, membrane potential fluorescence, at 10 µM; activation: stronger effect = higher value; outcome: activation.
Experiment [12] shares this target. Description: positive modulators of mouse TRPC6 channel – HEK293 cells, membrane potential dye, duplicate, selectivity assay for TRPC4 potentiator project, confirmation (AID 434952;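 active means compound raising the membrane signal above positive-control mean plus 3 SD in both repeats, and a primary screen hit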). Particulars: HEK293 TRPC6, membrane potential dye fluorescence, at 10 µM, maximal acetylcholine added after compound; stronger effect = higher value.
Experiment [13] has as its target Short transient receptor potential channel 4 (Mus musculus) (UniProt Q9QUQ5). Description: calcium flux activators in TRPC4/5HT1a cells, counter-screen for TRPC4 activator project, cell-based, second counter screen, HEK293 TRPC4/5HT1a, Fluo-4 (AID 434977;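 active means calcium signal rise above buffer-control mean plus 5 SD in both duplicates, and also a hit in the primary screen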;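 on activation: plate controls were assay buffer for no effect and maximal serotonin response for full effect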). The conditions noted are these: Fluo-4 calcium flux, at 10 µM; stronger effect = higher value.
Experiment [14] can be described thus: serotonin-gated TRPC4 signal block – cell-based, second counter screen, HEK293 TRPC4/5HT1a, Fluo-4, counter-screen for TRPC4 inhibitor project, confirmation (AID 434978;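 active means primary screen active whose calcium signal fell more than 3 SD beyond the full-serotonin control mean in both duplicate plates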;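 on outcome: serotonin given first at submaximal then at maximal dose after compound preincubation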). Particulars: Fluo-4 calcium flux, at 10 µM, serotonin added to trigger calcium flux; stronger effect = higher value.
The subject of experiment [15] is TRPC4 (mouse), co-expressed with 5HT1a in HEK293. Description: enhancement of serotonin-evoked TRPC4 response – cell-based, second counter screen, HEK293 TRPC4/5HT1a, Fluo-4, counter-screen for TRPC4 potentiator project, confirmation (AID 434979;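 active means signal rise over 3 SD above mean of control wells given weak agonist, in both repeats and first screen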). The conditions noted are these: Fluo-4 calcium flux, at 10 µM, serotonin added at its EC20 dose; stronger effect = higher value.
The nature of experiment [16]: nonspecific calcium rise without TRPC4 – cell-based, HEK293 mu-opioid receptor line, counter-screen for TRPC4 activator project, confirmation (AID 449723;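 active means hit in primary screen, with calcium signal over 5 SD above buffer well mean in both duplicates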;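 further: counter screen cells carry the mu-opioid receptor alone and lack TRPC4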). The conditions noted are these: HEK293 mu-opioid cells, Fluo-4 calcium fluorescence, at 10 µM; stronger effect = higher value. In general terms: Counterscreens check selectivity or assay interference.
Experiment [17] can be described thus: nonspecific potentiation of DAMGO calcium response – cell-based, HEK293 mu-opioid receptor line, counter-screen for TRPC4 allosteric potentiator project, confirmation (AID 449724;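 active means calcium signal rise more than 3 SD above the low-dose agonist control mean, in both duplicate plates and the primary screen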;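 further: HEK293 cells carrying mu-opioid receptor only with no TRPC4 channel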). Particulars: HEK293 mu-opioid receptor cells, Fluo-4 calcium flux, at 10 µM, compound added before EC20 DAMGO stimulus; stronger effect = higher value.

For part of these data: Potency and affinity values are given separately. Active and inactive are the calls of the source.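 How the source made its calls, unless noted: active means calcium signal cut by more than 3 SD below the full-agonist control yet still positive, in both repeats and the earlier primary screen; inactive means the rest.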

Sequence of Short transient receptor potential channel 6 (Mus musculus) (Q61143 whole entry, looked up): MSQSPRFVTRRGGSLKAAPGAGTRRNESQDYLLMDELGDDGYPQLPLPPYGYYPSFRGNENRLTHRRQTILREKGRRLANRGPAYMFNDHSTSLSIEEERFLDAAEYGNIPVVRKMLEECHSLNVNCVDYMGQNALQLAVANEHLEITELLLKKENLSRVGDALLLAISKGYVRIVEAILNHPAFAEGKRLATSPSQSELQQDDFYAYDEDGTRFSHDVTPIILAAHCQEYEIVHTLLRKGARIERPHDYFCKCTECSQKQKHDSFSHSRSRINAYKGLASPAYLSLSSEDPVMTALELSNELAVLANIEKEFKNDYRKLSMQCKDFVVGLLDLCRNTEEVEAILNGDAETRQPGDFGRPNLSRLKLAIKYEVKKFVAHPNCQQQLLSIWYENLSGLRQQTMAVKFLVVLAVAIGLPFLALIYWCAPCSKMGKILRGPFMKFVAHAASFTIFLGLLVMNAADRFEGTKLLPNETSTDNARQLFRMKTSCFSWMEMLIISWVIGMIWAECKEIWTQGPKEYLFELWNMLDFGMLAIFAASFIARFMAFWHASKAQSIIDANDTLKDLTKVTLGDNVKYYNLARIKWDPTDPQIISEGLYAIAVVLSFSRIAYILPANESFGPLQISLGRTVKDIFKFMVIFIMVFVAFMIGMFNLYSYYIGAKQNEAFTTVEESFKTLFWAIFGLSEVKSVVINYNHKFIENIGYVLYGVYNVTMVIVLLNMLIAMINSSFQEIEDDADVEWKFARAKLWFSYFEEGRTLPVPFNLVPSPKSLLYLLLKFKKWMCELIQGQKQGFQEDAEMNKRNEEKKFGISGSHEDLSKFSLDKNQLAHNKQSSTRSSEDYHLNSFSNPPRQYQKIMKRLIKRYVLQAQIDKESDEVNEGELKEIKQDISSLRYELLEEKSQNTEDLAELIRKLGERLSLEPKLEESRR
Sequence of Short transient receptor potential channel 4 (Mus musculus) (Q9QUQ5 whole entry, looked up): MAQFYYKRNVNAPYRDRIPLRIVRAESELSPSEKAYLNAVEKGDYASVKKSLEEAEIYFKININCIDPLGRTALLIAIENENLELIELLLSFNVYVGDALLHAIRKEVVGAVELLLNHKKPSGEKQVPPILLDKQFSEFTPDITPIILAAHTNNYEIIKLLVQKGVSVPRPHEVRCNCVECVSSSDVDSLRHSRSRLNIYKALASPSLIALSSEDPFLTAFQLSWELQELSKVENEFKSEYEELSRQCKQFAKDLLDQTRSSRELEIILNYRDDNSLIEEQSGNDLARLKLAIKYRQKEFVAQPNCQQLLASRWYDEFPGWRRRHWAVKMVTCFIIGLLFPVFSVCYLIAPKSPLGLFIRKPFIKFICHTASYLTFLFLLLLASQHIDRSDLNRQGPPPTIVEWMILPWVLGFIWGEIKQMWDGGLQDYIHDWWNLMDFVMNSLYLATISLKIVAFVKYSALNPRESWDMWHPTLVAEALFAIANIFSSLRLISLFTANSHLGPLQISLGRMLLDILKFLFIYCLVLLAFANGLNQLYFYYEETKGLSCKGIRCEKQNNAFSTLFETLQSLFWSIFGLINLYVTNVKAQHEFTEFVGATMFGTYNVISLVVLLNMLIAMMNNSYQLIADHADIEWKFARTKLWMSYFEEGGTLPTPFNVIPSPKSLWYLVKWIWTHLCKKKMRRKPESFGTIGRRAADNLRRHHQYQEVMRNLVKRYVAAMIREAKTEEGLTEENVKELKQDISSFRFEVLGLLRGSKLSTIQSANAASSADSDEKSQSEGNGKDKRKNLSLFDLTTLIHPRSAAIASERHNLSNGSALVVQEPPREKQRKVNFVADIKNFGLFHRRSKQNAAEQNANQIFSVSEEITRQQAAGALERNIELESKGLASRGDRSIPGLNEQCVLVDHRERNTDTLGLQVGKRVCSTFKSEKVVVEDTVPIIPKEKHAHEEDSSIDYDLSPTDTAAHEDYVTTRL

With `N=c1c2c(n(Cc3ccc(Br)cc3)c3c1CCC3)CCCC2`, the outcome in experiment [1], in experiment [2], in experiment [3], in [4], in [5] and in [6] was inactive. Further, the result in experiment [7], in experiment [8], in experiment [9], in [10], in experiment [11] and in experiment [12] was inactive. The outcome in experiment [13], in experiment [14], in [15], in experiment [16] and in experiment [17] was inactive.
`CCOC(=O)CC(NS(=O)(=O)c1ccc(OC)c(C)c1)c1cccc([N+](=O)[O-])c1` (stereo not given): the outcome in experiment [1], in experiment [2], in experiment [3], in experiment [4], in experiment [5] and in experiment [6] was inactive. Moreover, the outcome in [7], in experiment [8], in [9], in [10], in experiment [11] and in experiment [12] was inactive. The result in experiment [13], in experiment [14], in experiment [15], in experiment [16] and in experiment [17] was inactive.
For the compound `Cc1cc(/C=N/NC(=O)c2cccc([N+](=O)[O-])c2)c(C)n1-c1ccc(Cl)cc1Cl`, the result in experiment [1], in [2], in experiment [3], in experiment [4], in [7] and in experiment [8] was inactive. In addition, the result in experiment [9], in experiment [10], in experiment [11], in [12], in experiment [13] and in [15] was inactive. Further, the outcome in experiment [16] and in experiment [17] was inactive. Moreover, the inhibition (as a rule, the share of the control response that was lost under treatment) in experiment [5] is 88% (active); in [6], 58% (active); in [14], 35.8% (active).
`CCn1c(/C=C/Nc2ccccc2)[n+](CC)c2ccc(Cl)cc21`: the result in experiment [1], in [2], in experiment [3], in experiment [4], in [5] and in experiment [6] was inactive. In addition, the result in experiment [7], in [8], in experiment [9], in [10], in experiment [11] and in [12] was inactive. The result in experiment [13], in experiment [14], in experiment [15], in experiment [16] and in [17] was inactive.
Regarding `c1ccc(Nc2c3c(nc4ccccc24)CCC3)cc1`, the outcome in experiment [1], in [2], in experiment [3], in experiment [4], in experiment [5] and in [6] was inactive. Also, the outcome in experiment [7], in experiment [8], in experiment [9], in experiment [10], in experiment [11] and in experiment [12] was inactive. Also, the result in experiment [13], in experiment [14], in experiment [15], in experiment [16] and in experiment [17] was inactive.
For `CCCN1CCN(C(=S)NCc2ccc(Cl)cc2)CC1`, the outcome in [1], in [2], in experiment [3], in experiment [5], in experiment [6] and in experiment [7] was inactive. The outcome in [8], in experiment [9], in experiment [10], in experiment [11], in [12] and in [13] was inactive. Also, the outcome in experiment [14], in [16] and in [17] was inactive. Also, the results for the potentiation in experiment [4] and in [15] were 8% (active) and 19.3% (active), respectively.
Take `Cc1ccc(C)n1-c1ncc(Br)cn1`: the result in experiment [1], in experiment [2], in experiment [3], in experiment [5], in experiment [6] and in experiment [7] was inactive. Besides, the outcome in [8], in experiment [9], in experiment [10], in [11], in experiment [12] and in [13] was inactive. For the same compound, the outcome in [14], in [16] and in experiment [17] was inactive. Further, the values for the potentiation in experiment [4] and in [15] were 10% (active) and 31.9% (active), respectively.
In the case of `CC(=O)Cc1nsc(NC(=O)c2csc3c2CCCC3)n1`, the outcome in experiment [1], in experiment [2], in [3], in experiment [4], in experiment [5] and in experiment [6] was inactive. The outcome in experiment [7], in experiment [8], in experiment [9], in [10], in experiment [11] and in [12] was inactive. The outcome in experiment [13], in [14], in experiment [15], in [16] and in experiment [17] was inactive.
Take `COc1ccc(NC(C)=O)cc1NC(C)C(=O)Nc1cc(C(F)(F)F)ccc1N1CCOCC1` (stereo not given): the result in experiment [1], in experiment [2], in [3], in experiment [4], in experiment [5] and in experiment [6] was inactive. Further, the outcome in experiment [7], in [8], in experiment [9], in experiment [10], in experiment [11] and in experiment [12] was inactive. Further, the outcome in experiment [13], in experiment [14], in experiment [16] and in [17] was inactive. For the same compound, in experiment [15], the potentiation was 14.5% (active).
Turning to `O=C(c1ccccc1F)N1CCN(c2ccc([N+](=O)[O-])cc2-n2cccc2)CC1`, the outcome in experiment [1], in experiment [2], in experiment [3], in experiment [5], in experiment [6] and in experiment [7] was inactive. In addition, the result in [8], in [9], in experiment [10], in experiment [11], in experiment [12] and in experiment [13] was inactive. Also, the outcome in [14], in experiment [16] and in experiment [17] was inactive. Moreover, the values for the potentiation in experiment [4] and in experiment [15] were 20% (active) and 17.1% (active), respectively.
In the case of `Cc1ccc(S(=O)(=O)NC(C(=O)Oc2cc3oc(=O)cc(C)c3cc2Cl)C(C)C)cc1` (stereo not given), the outcome in [1], in experiment [2], in [3], in [4], in experiment [5] and in experiment [6] was inactive. Besides, the outcome in experiment [7], in [8], in experiment [9], in experiment [10], in [11] and in [12] was inactive. Moreover, the outcome in [13], in experiment [14], in experiment [15], in [16] and in experiment [17] was inactive.
For the compound `Cn1c(/N=C/c2ccccc2[N+](=O)[O-])nc2ccccc21`, the outcome in experiment [1], in experiment [2], in experiment [3], in experiment [4], in experiment [5] and in [6] was inactive. The outcome in experiment [7], in experiment [8], in [9], in experiment [10], in experiment [11] and in experiment [12] was inactive. The result in [13], in experiment [14], in [16] and in experiment [17] was inactive. The potentiation in experiment [15] is 11.9% (active).
Turning to `Fc1ccc(CN2C3=NCCCN3c3ccccc32)cc1`, the outcome in experiment [1], in experiment [2], in [3], in [4], in experiment [5] and in [6] was inactive. Also, the outcome in experiment [7], in experiment [8], in experiment [9], in experiment [10], in experiment [11] and in experiment [12] was inactive. Further, the result in [13], in [14], in experiment [15], in [16] and in [17] was inactive.
With `Cc1cccc(C)c1OCC(=O)N1CC2(C)CC1CC(C)(C)C2` (stereo not given), the outcome in experiment [1], in experiment [2], in experiment [3], in [4], in [5] and in [6] was inactive. Also, the outcome in [7], in [8], in [9], in experiment [10], in [11] and in [12] was inactive. Besides, the result in [13], in experiment [14], in experiment [15], in [16] and in [17] was inactive.
For `COc1ccccc1C(=O)NNC1=C(C(=O)C(F)(F)F)CCC1`, the activation was 58% (active) in experiment [1] and 11% (active) in experiment [13]. The result in [2], in experiment [3], in [4], in experiment [5], in experiment [6] and in [7] was inactive. The outcome in experiment [8], in [9], in experiment [10], in experiment [11], in experiment [12] and in experiment [14] was inactive. The result in experiment [15], in experiment [16] and in experiment [17] was inactive.

Source of the values: PubChem BioAssay.
